Calls of active or inactive are those of the source. Rule for the calls: active = hit-call score of the fitted dose curve at least 0.9, where 1 is the maximum; inactive = score below 0.9.

These results are taken from PubChem BioAssay (EPA / NIEHS).

Test [1] is described as follows: ATG_CMV_CIS: Attagene CIS-FACTORIAL HepG2 Assay for human CMV (Internal Marker) (AID 2282928).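 Note: endpoint acts as a background internal control marker rather than a target.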 Conditions: HepG2 CMV promoter reporter, transcription factor profiling; actives raise or lower the signal. The gist of the method:
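24 h chemical treatment, HepG2 with transient multi-reporter transfection; RNA → oligo(dT) RT → PCR → 6-FAM extension → HpaI digest → CE fluorescence. Bidirectional fit, DMSO negative control.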

Test [2] can be described thus: ATG_ISRE_CIS: Attagene CIS-FACTORIAL HepG2 Assay for human Interferon Regulatory Factor 1 (IRF1) binding to an Interferon-Stimulated Response Element (ISRE) (AID 2282948). Conditions: HepG2 ISRE cis-reporter (Attagene), mRNA transcription readout; actives raise or lower the signal. The gist of the method: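 Multiplexed mRNA reporter readout in human liver HepG2 cells: cis-element-driven reporters transfected, compound added for 24 h, transcripts amplified, fluorescently labelled and sized by capillary electrophoresis; curve fitting bidirectional against DMSO.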

Test [3] is described as follows: ATG_M_32_CIS: Attagene CIS-FACTORIAL HepG2 Assay for M32 Transcription Factor (Internal Marker) (AID 2282949).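 Note: background control marker of the multiplexed CIS panel rather than a real target.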 The conditions noted are these: HepG2 Attagene cis-factorial M32 reporter, mRNA; actives raise or lower the signal. The gist of the method: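 HepG2 human liver cells transiently transfected with cis-promoter-driven multiple reporter transcription units, dosed 24 h. Reporter mRNA quantified by RT-PCR, FAM-labelled primer extension, HpaI digest and capillary electrophoresis; bidirectional fit versus DMSO baseline.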

Test [4] deals with Hepatocyte nuclear factor 6 (Homo sapiens) (UniProt Q9UBC0). In words: ATG_HNF6_CIS: Attagene CIS-FACTORIAL HepG2 Assay for human Hepatocyte Nuclear Factor 6 (HNF6) (AID 2282952). The conditions noted are these: HepG2 Attagene cis-factorial HNF6 reporter transcription; actives raise or lower the signal. A digest of the protocol:
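Endogenous factor activity read in transiently transfected HepG2 via promoter-regulated reporter transcripts. RNA harvested 24 h post-dosing, reverse-transcribed, PCR-amplified, FAM-labelled, HpaI-digested and resolved by capillary electrophoresis; fitted in both directions against DMSO.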

Test [5] addresses Heat shock factor protein 1 (Homo sapiens) (UniProt Q00613). Kind of test: ATG_HSE_CIS: Attagene CIS-FACTORIAL HepG2 Assay for human Heat Shock Transcription Factor 1 (HSE) (AID 2282953). Conditions: HepG2 HSE cis-reporter, Attagene RNA transcription; actives raise or lower the signal. The gist of the method: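 Read-out: fluorescence of reporter-specific RT-PCR fragments separated by capillary electrophoresis. HepG2 carrying transfected cis-element reporter units; 24 h dosing; activity fitted in both directions relative to DMSO baseline.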

Test [6] can be described thus: ATG_RORE_CIS: Attagene CIS-FACTORIAL HepG2 Assay for human RAR-related Orphan Receptor Element (RORE) (AID 2282959). Conditions: HepG2 Attagene cis-factorial RORE reporter, mRNA; actives raise or lower the signal. A digest of the protocol:
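Fluorescence intensity of reporter-specific cDNA fragments, separated by capillary electrophoresis, gives the signal. Source: HepG2 liver cells transiently transfected with cis-element reporters and exposed 24 h; DMSO-normalized bidirectional fit.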

The target of test [7] is Signal transducer and activator of transcription 3 (Homo sapiens) (UniProt P40763). Kind of test: ATG_STAT3_CIS: Attagene CIS-FACTORIAL HepG2 Assay for human Signal Transducer and Activator of Transcription 3 (STAT3) (AID 2282963). Conditions: HepG2, Attagene cis-factorial STAT3 reporter transcription; actives raise or lower the signal. The gist of the method: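 HepG2, MRTU-transfected, 24 h dosing. RNA → RT → PCR → FAM label → HpaI → CE. Bidirectional fit vs DMSO.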
Chain of Signal transducer and activator of transcription 3 (Homo sapiens) (P40763 whole entry, looked up): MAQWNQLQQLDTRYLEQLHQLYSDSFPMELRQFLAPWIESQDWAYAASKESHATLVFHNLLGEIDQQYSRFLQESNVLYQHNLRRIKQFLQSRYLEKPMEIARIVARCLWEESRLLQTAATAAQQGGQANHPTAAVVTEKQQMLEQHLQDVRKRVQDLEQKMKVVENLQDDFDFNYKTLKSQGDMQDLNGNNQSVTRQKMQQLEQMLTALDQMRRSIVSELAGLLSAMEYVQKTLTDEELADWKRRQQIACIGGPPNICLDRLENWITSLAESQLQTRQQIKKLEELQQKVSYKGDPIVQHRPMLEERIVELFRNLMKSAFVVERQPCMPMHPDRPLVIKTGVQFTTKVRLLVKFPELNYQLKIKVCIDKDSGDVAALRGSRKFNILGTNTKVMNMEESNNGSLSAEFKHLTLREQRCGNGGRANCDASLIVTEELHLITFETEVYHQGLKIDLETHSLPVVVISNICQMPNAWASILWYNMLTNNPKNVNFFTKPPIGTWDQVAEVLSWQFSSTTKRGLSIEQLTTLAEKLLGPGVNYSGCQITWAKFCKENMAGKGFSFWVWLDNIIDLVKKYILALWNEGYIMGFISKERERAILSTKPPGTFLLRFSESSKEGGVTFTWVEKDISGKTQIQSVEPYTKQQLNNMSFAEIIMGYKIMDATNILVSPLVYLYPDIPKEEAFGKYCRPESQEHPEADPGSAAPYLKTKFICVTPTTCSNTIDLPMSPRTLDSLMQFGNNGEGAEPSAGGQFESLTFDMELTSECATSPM

Test [8] is described as follows: ATG_TA_CIS: Attagene CIS-FACTORIAL HepG2 Assay for human TA Basal Promoter (AID 2282964). Conditions: HepG2 Attagene CIS-factorial TA basal promoter reporter; actives raise or lower the signal. The gist of the method: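 Transfected HepG2, 24 h compound exposure; RNA → RT-PCR → FAM primer extension → HpaI cut → CE fluorescence. Gain/loss-of-signal fitted against DMSO negative control. Background-control readout.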

Test [9] can be described thus: ATG_TCF_b_cat_CIS: Attagene CIS-FACTORIAL HepG2 Assay for human T-Cell-Factor with beta-catenin (TCF/b-cat) (AID 2282965). The conditions noted are these: HepG2 TCF/beta-catenin cis-reporter transcription, actives raise or lower the signal. A digest of the protocol:
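HepG2 cells transiently transfected with multiple cis-promoter-regulated reporter transcription units, so endogenous transcription factor activity is measured. Reporter mRNA read 24 hours after dosing by RT-PCR, fluorescent labelling and capillary electrophoresis; bidirectional fitting against DMSO.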

Test [10] is described as follows: ATG_TAL_CIS: Attagene CIS-FACTORIAL HepG2 Assay for human TAL Basal Promoter (AID 2282966).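 Note: background control endpoint measuring basal TAL promoter reporter mRNA not a specific factor.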 The conditions noted are these: HepG2 Attagene cis-factorial TAL promoter reporter; actives raise or lower the signal. The gist of the method:
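Background-control endpoint: basal TAL promoter reporter transcripts in transiently transfected HepG2, measured 24 h after dosing. Read-out by RT-PCR with fluorescent primer extension and capillary electrophoresis; gain or loss of signal fitted relative to DMSO.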

Test [11] can be described thus: ATG_TGFb_CIS: Attagene CIS-FACTORIAL HepG2 Assay for human Transforming Growth Factor (TGF) (AID 2282967). The conditions noted are these: HepG2 Attagene CIS TGFb reporter, mRNA transcription; actives raise or lower the signal. A digest of the protocol: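 Readout: fluorescently labeled reporter cDNA fragments resolved by capillary electrophoresis after RT-PCR. Transfected HepG2 cells dosed for 24 h; endogenous TF activity at TGFB1-linked cis element; gain or loss fitted relative to DMSO.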

The nature of test [12]: ATG_VDRE_CIS: Attagene CIS-FACTORIAL HepG2 Assay for human Vitamin D Receptor Element (VDRE) (AID 2282968). Conditions: HepG2 VDRE cis-reporter transcription, actives raise or lower the signal. A digest of the protocol: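 Steps: transfect HepG2 with multiple reporter transcription units; dose chemicals 24 h; isolate RNA; RT-PCR; label with 6-FAM primer extension; HpaI digest; capillary electrophoresis. Curves fitted both directions against DMSO.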

For test [13], the target named is X-box-binding protein 1 (Homo sapiens) (UniProt P17861). In words: ATG_Xbp1_CIS: Attagene CIS-FACTORIAL HepG2 Assay for human X-box Binding Protein 1 (XBP1) (AID 2282972). The conditions noted are these: HepG2 XBP1 cis-element reporter, Attagene multiplex; actives raise or lower the signal. A digest of the protocol:
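Multiplexed cis-reporter readout in transfected HepG2 liver cells. Exposure lasted 24 hours. Activity in either direction was fitted against DMSO as negative control and baseline.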

Test [14] addresses Transcriptional activator Myb (Homo sapiens) (UniProt P10242). Kind of test: ATG_Myb_CIS: Attagene CIS-FACTORIAL HepG2 Assay for human Myeloblastosis (Myb) Proto-Oncogene Transcription Factor (AID 2282986). The conditions noted are these: HepG2 Attagene CIS-FACTORIAL Myb reporter transcription; actives raise or lower the signal. The gist of the method:
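Fluorescence signals from capillary electrophoresis of RT-PCR-amplified reporter cDNA give the read-out. Cells: HepG2 transfected with multiple cis-regulated reporter units. Exposure lasts 24 hours; DMSO defines baseline for gain or loss of signal.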

The target of test [15] is Nuclear respiratory factor 1 (Homo sapiens) (UniProt Q16656). Kind of test: ATG_NRF1_CIS: Attagene CIS-FACTORIAL HepG2 Assay for human Nuclear Respiratory Factor 1 (NRF1) Orphan Gene (AID 2282987). Conditions: HepG2 NRF1 cis-element reporter, Attagene multiplex; actives raise or lower the signal. A digest of the protocol:
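Transcriptional reporter readout, one component of a 52-endpoint multiplexed HepG2 panel. Exposure 24 h; mRNA detected via RT-PCR and fluorescent capillary electrophoresis; fitting in both directions against DMSO.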

Test [16] has as its target Myc proto-oncogene protein (Homo sapiens) (UniProt P01106). Kind of test: ATG_Myc_CIS: Attagene CIS-FACTORIAL HepG2 Assay for human Myelocytomatosis (Myc) Proto-Oncogene Transcription Factor (AID 2282990). The conditions noted are these: HepG2, Attagene cis-reporter transcription factor activity; actives raise or lower the signal. The gist of the method: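 HepG2 cells transiently transfected with multiple cis-promoter-driven reporter transcription units, so endogenous TF activity is read. After 24 h compound exposure, reporter mRNA was quantified by RT-PCR, 6-FAM labelling, HpaI digestion and capillary electrophoresis; bidirectional fit versus DMSO.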

Test [17] in a line: ATG_NF_kB_CIS: Attagene CIS-FACTORIAL HepG2 Assay for human Nuclear Factor Kappa B (NF-kB) (AID 2282991). Conditions: HepG2 Attagene cis-factorial NF-kB reporter mRNA; actives raise or lower the signal. The gist of the method:
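HepG2, transient multi-reporter transfection, cis promoter elements (endogenous TFs). 24 h exposure. Total RNA → RT → PCR → 6-FAM label → HpaI → CE. Gain/loss vs DMSO.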

Test [18] can be described thus: ATG_NRF2_ARE_CIS: Attagene CIS-FACTORIAL HepG2 Assay for human Nuclear Factor Erythroid 2 Related Factor 2 (NFR2) response to Antioxidant Response Elements (ARE) (AID 2282992).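 For AC50: reporter mRNA level measured by RT-PCR and capillary electrophoresis fluorescence.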 The conditions noted are these: HepG2 Attagene ARE/NRF2 reporter, transcription factor activity; actives raise or lower the signal. The gist of the method:
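Endogenous transcription factor activity in human liver HepG2 cells is tracked via a cis-element-driven reporter within a multiplexed set. mRNA induction is read by RT-PCR and capillary electrophoresis after 24 h, with DMSO as baseline.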

The nature of test [19]: ATG_Oct_MLP_CIS: Attagene CIS-FACTORIAL HepG2 Assay for human Octamer-Binding Transcription Factor (Oct) (AID 2282993). Conditions: HepG2 Attagene cis-factorial Oct reporter, mRNA; actives raise or lower the signal. A digest of the protocol: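 Read-out: reporter mRNA via RT-PCR plus capillary electrophoresis of 6-FAM-labelled fragments. Transiently transfected HepG2, 24 h exposure, endogenous TF activity on cis elements. Gain or loss of signal fitted relative to DMSO.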

Test [20] has as its target Cellular tumor antigen p53 (Homo sapiens) (UniProt P04637). In words: ATG_p53_CIS: Attagene CIS-FACTORIAL HepG2 Assay for human p53 Transcription Factor (AID 2282994). The conditions noted are these: HepG2 p53 cis-element reporter, Attagene mRNA; actives raise or lower the signal. The gist of the method:
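Steps: transfect HepG2 with multiplexed cis reporter constructs; dose chemicals 24 h; extract RNA, reverse-transcribe, PCR-amplify reporter sequences; FAM-label, HpaI-digest, resolve fragments by CE. Activity fitted both directions relative to DMSO.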

Chain of Hepatocyte nuclear factor 6 (Homo sapiens) (Q9UBC0 whole entry, looked up): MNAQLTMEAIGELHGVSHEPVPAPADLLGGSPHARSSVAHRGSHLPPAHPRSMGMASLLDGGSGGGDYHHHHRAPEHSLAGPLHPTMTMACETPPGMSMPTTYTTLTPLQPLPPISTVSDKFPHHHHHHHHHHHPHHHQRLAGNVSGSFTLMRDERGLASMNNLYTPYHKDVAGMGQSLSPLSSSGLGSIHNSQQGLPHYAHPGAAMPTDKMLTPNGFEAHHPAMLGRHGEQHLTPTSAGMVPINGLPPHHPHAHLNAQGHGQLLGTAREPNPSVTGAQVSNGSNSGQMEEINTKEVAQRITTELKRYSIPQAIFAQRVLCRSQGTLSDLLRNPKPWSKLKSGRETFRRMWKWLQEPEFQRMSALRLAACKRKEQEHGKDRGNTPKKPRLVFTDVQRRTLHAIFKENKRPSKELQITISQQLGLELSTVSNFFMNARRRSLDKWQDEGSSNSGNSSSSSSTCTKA
Chain of Myc proto-oncogene protein (Homo sapiens) (P01106 whole entry, looked up): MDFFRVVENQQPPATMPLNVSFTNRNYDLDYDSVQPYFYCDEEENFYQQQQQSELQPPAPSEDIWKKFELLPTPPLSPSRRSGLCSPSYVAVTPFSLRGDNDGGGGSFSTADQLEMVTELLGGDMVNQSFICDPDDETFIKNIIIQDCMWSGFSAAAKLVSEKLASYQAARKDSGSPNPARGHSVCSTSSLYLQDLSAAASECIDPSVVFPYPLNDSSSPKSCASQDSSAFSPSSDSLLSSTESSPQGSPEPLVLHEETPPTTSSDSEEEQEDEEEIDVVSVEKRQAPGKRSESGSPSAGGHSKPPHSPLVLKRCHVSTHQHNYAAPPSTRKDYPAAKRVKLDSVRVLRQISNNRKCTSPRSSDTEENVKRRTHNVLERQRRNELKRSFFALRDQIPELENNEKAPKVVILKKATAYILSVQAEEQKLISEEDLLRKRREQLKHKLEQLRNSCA
Chain of Transcriptional activator Myb (Homo sapiens) (P10242 whole entry, looked up): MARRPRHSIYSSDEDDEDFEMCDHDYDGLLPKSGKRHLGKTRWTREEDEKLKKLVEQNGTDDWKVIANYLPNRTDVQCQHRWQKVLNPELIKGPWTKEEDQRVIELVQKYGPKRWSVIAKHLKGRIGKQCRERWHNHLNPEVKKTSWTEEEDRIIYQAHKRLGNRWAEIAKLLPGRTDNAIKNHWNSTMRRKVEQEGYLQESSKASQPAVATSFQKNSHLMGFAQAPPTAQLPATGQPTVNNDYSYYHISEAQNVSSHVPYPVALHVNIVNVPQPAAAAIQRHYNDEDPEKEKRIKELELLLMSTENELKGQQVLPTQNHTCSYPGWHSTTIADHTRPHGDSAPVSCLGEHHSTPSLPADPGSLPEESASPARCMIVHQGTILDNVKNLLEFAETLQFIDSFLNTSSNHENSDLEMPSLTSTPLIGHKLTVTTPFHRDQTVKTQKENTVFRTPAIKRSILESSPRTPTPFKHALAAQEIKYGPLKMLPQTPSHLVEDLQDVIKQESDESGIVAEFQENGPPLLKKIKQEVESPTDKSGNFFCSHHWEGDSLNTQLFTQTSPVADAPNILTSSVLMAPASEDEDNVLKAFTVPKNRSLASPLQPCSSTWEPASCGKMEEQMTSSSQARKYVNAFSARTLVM
Chain of Cellular tumor antigen p53 (Homo sapiens) (P04637 whole entry, looked up, the tested form may be a part): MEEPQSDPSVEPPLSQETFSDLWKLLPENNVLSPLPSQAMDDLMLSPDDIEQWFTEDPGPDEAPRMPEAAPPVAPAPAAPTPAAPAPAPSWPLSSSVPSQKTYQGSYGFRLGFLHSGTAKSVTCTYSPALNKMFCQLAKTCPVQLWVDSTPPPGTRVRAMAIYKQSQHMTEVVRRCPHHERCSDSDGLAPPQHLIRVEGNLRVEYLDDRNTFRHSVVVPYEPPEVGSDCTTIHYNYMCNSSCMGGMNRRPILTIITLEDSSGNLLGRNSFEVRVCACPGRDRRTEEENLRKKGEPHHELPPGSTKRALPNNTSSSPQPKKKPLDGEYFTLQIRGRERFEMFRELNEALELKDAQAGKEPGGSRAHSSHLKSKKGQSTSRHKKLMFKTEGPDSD
Chain of Nuclear respiratory factor 1 (Homo sapiens) (Q16656 whole entry, looked up): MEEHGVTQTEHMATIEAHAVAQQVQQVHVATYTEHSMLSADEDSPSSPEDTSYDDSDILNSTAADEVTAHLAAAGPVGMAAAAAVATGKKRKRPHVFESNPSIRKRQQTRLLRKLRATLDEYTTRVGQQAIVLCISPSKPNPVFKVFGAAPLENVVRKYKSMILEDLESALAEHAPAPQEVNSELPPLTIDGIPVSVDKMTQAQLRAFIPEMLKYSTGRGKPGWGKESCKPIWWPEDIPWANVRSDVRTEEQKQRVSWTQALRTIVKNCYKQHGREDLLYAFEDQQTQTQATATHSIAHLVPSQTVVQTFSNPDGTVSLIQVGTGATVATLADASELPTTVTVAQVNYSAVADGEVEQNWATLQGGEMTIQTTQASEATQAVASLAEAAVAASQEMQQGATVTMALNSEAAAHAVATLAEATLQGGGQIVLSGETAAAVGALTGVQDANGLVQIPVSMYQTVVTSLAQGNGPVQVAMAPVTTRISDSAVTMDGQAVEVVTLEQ
Chain of X-box-binding protein 1 (Homo sapiens) (P17861 whole entry, looked up): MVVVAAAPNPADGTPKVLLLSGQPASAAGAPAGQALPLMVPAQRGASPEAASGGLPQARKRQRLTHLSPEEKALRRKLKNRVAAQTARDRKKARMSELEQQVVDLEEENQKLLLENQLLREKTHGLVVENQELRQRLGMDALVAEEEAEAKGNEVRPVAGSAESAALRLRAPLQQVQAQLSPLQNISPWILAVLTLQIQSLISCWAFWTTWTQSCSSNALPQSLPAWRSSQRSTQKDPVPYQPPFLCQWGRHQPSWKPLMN
Chain of Heat shock factor protein 1 (Homo sapiens) (Q00613 whole entry, looked up, the tested form may be a part): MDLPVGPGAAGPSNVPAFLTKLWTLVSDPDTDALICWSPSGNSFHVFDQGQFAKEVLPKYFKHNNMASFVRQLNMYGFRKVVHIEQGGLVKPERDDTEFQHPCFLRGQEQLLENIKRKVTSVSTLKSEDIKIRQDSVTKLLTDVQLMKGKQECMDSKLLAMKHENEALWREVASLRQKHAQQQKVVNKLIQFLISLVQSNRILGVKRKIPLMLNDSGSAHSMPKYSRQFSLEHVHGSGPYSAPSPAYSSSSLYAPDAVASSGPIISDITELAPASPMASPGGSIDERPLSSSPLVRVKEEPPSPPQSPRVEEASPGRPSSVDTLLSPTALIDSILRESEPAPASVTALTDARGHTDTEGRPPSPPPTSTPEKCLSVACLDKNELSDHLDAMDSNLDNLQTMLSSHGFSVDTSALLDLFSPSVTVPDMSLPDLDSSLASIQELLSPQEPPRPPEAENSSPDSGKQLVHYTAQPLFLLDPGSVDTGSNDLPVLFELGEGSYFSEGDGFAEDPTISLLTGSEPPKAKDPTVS

The term AC50 denotes the concentration giving half of the maximal activity seen. As for `CC(C)(c1cc(Cl)c(O)c(Cl)c1)c1cc(Cl)c(O)c(Cl)c1`, the AC50 in test [1] was 8 µM (active); in test [2], 47.2 µM (active); in test [5], 56.5 µM (active); in test [9], 33.4 µM (active); in test [12], 27.2 µM (active); in test [14], 47.8 µM (active). In addition, the half-maximal activity concentration (AC50) in [17] is 9 µM (active); in [20], 52.1 µM (active). Further, the call in test [3], in test [4], in test [6], in [7], in [8] and in test [10] was inactive. The result in [11], in test [13], in [15], in test [16], in test [18] and in test [19] was inactive.

As for `N#Cc1cccc(C#N)c1`, the call in test [1], in test [2], in [3], in [4], in test [5] and in [6] was inactive. Further, the compound was classed as inactive in [7], in test [9], in [10], in test [11], in [12] and in test [13]. The outcome in [14], in [15], in [16], in [17], in [18] and in test [19] was inactive. In test [20], the result was inactive.

As to `CCC[N+](=O)[O-]`, the result in test [1], in test [2], in test [4], in [5], in test [6] and in [8] was inactive. The compound was called inactive in test [9], in test [10], in [11], in test [12], in test [13] and in [14]. Besides, the compound was classed as inactive in test [15], in [16], in test [17], in test [18], in [19] and in test [20].

For the compound `Cc1ccccc1CCl`, the compound was called inactive in [1], in [2], in [4], in [5], in [6] and in test [7]. Further, the compound was classed as inactive in test [8], in test [9], in test [10], in test [11], in test [12] and in test [13]. Also, the call in test [14], in test [15], in test [16], in test [17], in [18] and in test [19] was inactive. In test [20], the call was inactive.

On to `CC(C)(Cl)Cl`, for which the call in [1], in test [2], in [3], in test [4], in test [5] and in test [7] was inactive. Also, the result in [8], in test [9], in test [10], in [11], in test [12] and in test [13] was inactive. Moreover, the outcome in [14], in test [15], in test [16], in test [17], in [18] and in test [19] was inactive. Moreover, the compound was classed as inactive in test [20].

In the case of `CC(C)CCCCCCCOP(=O)(Oc1ccccc1)Oc1ccccc1`, the AC50 was 55.6 µM (active) in [1], 1.66 µM (active) in test [12] and 19.5 µM (active) in [18]. The result in [3], in test [4], in [5], in test [6], in test [7] and in test [8] was inactive. Also, the compound was called inactive in test [9], in test [10], in [11], in test [13], in test [14] and in test [15]. In addition, the call in test [16], in [17], in test [19] and in test [20] was inactive.
